# Assay outcomes from PubChem.
# KCNQ2 block = KCNQ2 (rat) channel inhibition; 310,000 compounds, 1.1% hits; CHO-K1 KCNQ2, FluxOR thallium flux, 20 min; active compounds read low; B-score at 10 µM;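 active = fluorescence ratio B-score at most minus 3 library SDs, with starting brightness B-score within 2 library SDs, cut at about -5.5 in these data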
# Target sequence (O88943 whole entry, looked up): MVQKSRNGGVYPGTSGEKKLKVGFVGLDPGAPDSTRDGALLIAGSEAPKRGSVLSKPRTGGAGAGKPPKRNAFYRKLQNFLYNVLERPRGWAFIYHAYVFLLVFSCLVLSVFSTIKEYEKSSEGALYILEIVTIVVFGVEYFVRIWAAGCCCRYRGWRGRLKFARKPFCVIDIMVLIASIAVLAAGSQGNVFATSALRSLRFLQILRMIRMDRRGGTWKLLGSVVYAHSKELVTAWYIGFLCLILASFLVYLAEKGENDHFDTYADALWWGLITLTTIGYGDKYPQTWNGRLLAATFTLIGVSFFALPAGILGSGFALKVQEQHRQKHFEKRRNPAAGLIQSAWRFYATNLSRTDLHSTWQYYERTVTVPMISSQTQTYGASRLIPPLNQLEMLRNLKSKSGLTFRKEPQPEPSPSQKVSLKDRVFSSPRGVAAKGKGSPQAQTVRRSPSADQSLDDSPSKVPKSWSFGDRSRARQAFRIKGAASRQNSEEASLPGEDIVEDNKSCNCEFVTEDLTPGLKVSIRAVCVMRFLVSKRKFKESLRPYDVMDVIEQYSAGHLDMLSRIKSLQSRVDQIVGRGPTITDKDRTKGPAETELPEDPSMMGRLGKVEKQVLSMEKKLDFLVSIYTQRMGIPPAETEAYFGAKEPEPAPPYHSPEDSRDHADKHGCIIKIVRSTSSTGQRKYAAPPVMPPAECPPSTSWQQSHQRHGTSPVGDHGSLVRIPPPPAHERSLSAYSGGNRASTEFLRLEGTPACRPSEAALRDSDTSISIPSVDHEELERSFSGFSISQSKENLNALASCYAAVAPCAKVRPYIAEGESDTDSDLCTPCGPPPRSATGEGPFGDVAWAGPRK
# KCNQ2 pot = potentiators of rat KCNQ2 potassium channel; B-score at 10 µM; 310,000 compounds, 0.54% hits; O88943; AID 2239; CHO-K1 KCNQ2, FluxOR thallium flux fluorescence; active compounds read high;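 active = fluorescence ratio B-score at least 3 SD of library B-scores, with initial fluorescence B-score within 3 of them, cut at about 5.3 in these data; same plate scores as AID 2156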;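 also: B-score of peak minus minimum over baseline fluorescence ratio after K+ and Tl+ stimulus; positive B-score means potentiation of KCNQ2 with more thallium influx and brighter signal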
# Kir21 conf inh = confirmation of mouse Kir2.1 potassium channel inhibitors; shares compounds with KCNQ2 pot; Kir2.1-expressing cells, FluxOR thallium flux fluorescence; active compounds read low; Tl flux remaining, % of negative control (active compounds read low), % at 10 µM; 2,300 compounds, 41% hits;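 active = Primary-screen hit whose thallium flux fell at least 3 control SD below untreated wells in both duplicates, with normal baseline fluorescence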;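 also: 0% = blank wells without stimulus and 100% = stimulated no-compound controls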
# HEK293 Tl flux = counter-screen for Kir2.1 inhibitors: effect in parental HEK293 cells. FluxOR thallium flux fluorescence; 0% = unstimulated blank wells. AID 2105. shares compounds with KCNQ2 pot. FluxOR signal as % of negative control (100 = no effect), % at 10 µM. 2,300 compounds, 19% hits;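 active = dye signal at least 3 control SD above or below untreated wells in both duplicates, raw fluorescence within 3, either direction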;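 also: percent is based on the flux ratio of peak minus minimum fluorescence over baseline F0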
# CHO-K1 Tl ctr = alters thallium flux in parental CHO-K1 cells, KCNQ2 counter-screen; FluxOR thallium flux fluorescence; zero = vehicle mean+3SD, 100% = vehicle-minus-blank window; activity increase over 3SD of controls, % at 10 µM; 1,200 compounds, 43% hits; AID 2282; shares compounds with KCNQ2 pot;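 active = signal rise of at least 3 SD above the untreated control mean, in both duplicate wells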;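 also: counter screen of KCNQ2 potentiator hits so any rise reflects channel-independent effects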
# KCNQ1 sel pot = tests whether KCNQ2 potentiators also act on human KCNQ1; shares compounds with KCNQ2 pot; CHO KCNQ1 stable, FluxOR thallium flux fluorescence; beyond 3SD, as % of vehicle-control signal; activation over 3SD threshold, % at 10 µM; 1,200 compounds, 28% hits;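 active = fluorescence ratio rise of at least 3 SD of vehicle wells above their mean, in both replicate wells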;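 also: 0% = vehicle mean plus 3 SD and 100% = vehicle minus unstimulated blank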
# KCNQ2 pot confirm = rat KCNQ2 channel potentiator confirmation. shares compounds with KCNQ2 pot. CHO-KCNQ2 cells, FluxOR thallium flux fluorescence. potentiation, less the hit threshold, % at 10 µM. 1,200 compounds, 68% hits. AID 2287;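 active = fluorescence ratio rising 3 SD or more over the vehicle control mean in both replicates, plus primary screen hit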;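 also: peak minus minimum thallium fluorescence divided by baseline after K/Tl stimulus; 0% = vehicle mean plus 3 SD and 100% = vehicle minus unstimulated blank difference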
# Kir21 spec = mouse Kir2.1 off-target activity of KCNQ2 potentiators. shares compounds with KCNQ2 pot. HEK293 Kir2.1, FluxOR thallium flux fluorescence. AID 2345. activity over 3SD threshold, % at 10 µM. 1,200 compounds, 2% hits;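 active = fluorescence ratio rise of at least 3 SD above the vehicle-control mean, seen in both replicates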;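 also: 0% = vehicle mean plus 3 SD and 100% = vehicle minus no-stimulus blank window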
# KCNQ2 W236L MoA = potentiates the retigabine-insensitive rat KCNQ2 W236L mutant channel; shares compounds with KCNQ2 pot; CHO KCNQ2-W236L, automated patch clamp current; current increase over 3SD of negative controls (%), active compounds read high, % at 25 µM; 940 compounds, 10% hits;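 active = current increase at least 3 SD of the untreated controls above them in both duplicate recordings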
# * marks the source's active call; other numbers are inactive results; i = inactive; · = no result shown. Most compounds without a hit are left out; they make up all but 1.6% or so of the library.
SMILES,KCNQ2 block,KCNQ2 pot,Kir21 conf inh,HEK293 Tl flux,others
CCOC(=O)N1CCN(S(=O)(=O)N2CCCC(C(=O)NCCCN3CCCCC3CC)C2)CC1 (centres undefined),i,·,·,·,
NS(=O)(=O)c1ccc(CNC(=O)c2ccc(NS(=O)(=O)c3ccc4[nH]c(=O)[nH]c4c3)cc2)cc1,i,·,·,·,
COc1ccccc1C(=O)NNC(=O)c1ccc(Cl)cc1,i,0.04,·,·,
Cc1cc(C)nc(/N=C(\NC(=O)C(C)(C)C)Nc2ccccc2)n1,i,1.3,·,·,
Cc1ccnc(NC(=O)C(C)n2cc([N+](=O)[O-])cn2)c1 (centres undefined),i,1.3,·,·,
O=C(/C=C/c1cccs1)NCc1ccc2c(c1)OCO2,i,8.6*,i,i,CHO-K1 Tl ctr=12*;KCNQ1 sel pot=-11;KCNQ2 pot confirm=1.0*;Kir21 spec=-40;KCNQ2 W236L MoA=i
Cc1cc(C)n(-c2ccc(C(=O)OCC(=O)Nc3ccc(Cl)cc3[N+](=O)[O-])cc2)n1,i,·,·,·,
Cc1cc(C)c2nc(N3CCCC(C(=O)NCCCN4CCOCC4)C3)sc2c1 (centres undefined),i,·,·,·,
Cc1ccc(S(=O)(=O)CC(O)COc2ccc(F)cc2Cl)c(C)c1 (centres undefined),i,0.26,52%*,i,
COC(=O)c1cc(OC)nc2ccc(Br)cc12,i,·,·,·,
Cc1cccc(CSc2nnc(CCNC(=O)OC(C)(C)C)o2)c1,i,·,33%*,i,
O=C(COc1cccnc1[N+](=O)[O-])NCc1ccccc1,i,0.35,·,·,
Cc1ccc(NCN2C(=O)C3C4CCC(C4)C3C2=O)cc1 (centres undefined),i,6.2*,i,i,CHO-K1 Tl ctr=-25;KCNQ1 sel pot=-35;KCNQ2 pot confirm=-19;Kir21 spec=-42
COc1ccc(CNC(=O)CN2C(=O)C(C)N(c3ccc(C)cc3)C2=O)cc1 (centres undefined),i,·,·,·,
C/C=C/c1ccc(OCCCCN(C)Cc2ccccc2)c(OC)c1,i,·,22%*,i,
C=C(C)C1CC=C(C)/C(=N/NC(=O)COc2cccc(C)c2)C1 (centres undefined),i,1.4,·,·,
Oc1c(N=Nc2ccccn2)ccc2ccccc12,i,5.9*,i,i,CHO-K1 Tl ctr=91*;KCNQ1 sel pot=-14;KCNQ2 pot confirm=28*;Kir21 spec=-39;KCNQ2 W236L MoA=i
Nc1cc(N)nc(SCC(=O)N2CCN(S(=O)(=O)c3ccccc3)CC2)n1,i,·,·,·,
COc1ccc(S(=O)(=O)N2CCSCC2)cc1C(N)=O,i,·,·,·,
CCOc1ccc(NC(C)c2cc(Cl)ccc2O)cc1 (centres undefined),i,4.5,·,·,
CCCCC(=O)Nc1c(C)cc(C)cc1Cl,i,12*,i,i,CHO-K1 Tl ctr=-25;KCNQ1 sel pot=-14;KCNQ2 pot confirm=53*;Kir21 spec=-34;KCNQ2 W236L MoA=i
O=C(NCc1ccc2c(c1)CCO2)Nc1cccc(C(F)(F)F)c1,i,7.1*,i,i,CHO-K1 Tl ctr=3.1*;KCNQ1 sel pot=20*;KCNQ2 pot confirm=25*;Kir21 spec=-44;KCNQ2 W236L MoA=i
COC(=O)c1cccc(CSc2nnc(-c3ccco3)n2-c2ccccc2)c1,i,·,58%*,68%*,
CCOC(=O)c1sc2ncnc(NCC(c3cccs3)N(C)C)c2c1C (centres undefined),i,7.7*,i,252%*,CHO-K1 Tl ctr=-8;KCNQ1 sel pot=0.2*;KCNQ2 pot confirm=32*;Kir21 spec=-29;KCNQ2 W236L MoA=i
Cc1ncc([N+](=O)[O-])n1CC(=O)Nc1cccc(C(F)(F)F)c1,i,·,·,·,
SMILES,KCNQ2 block,KCNQ2 pot,Kir21 conf inh,HEK293 Tl flux,others
CCc1noc(C)c1C(=O)NC1CC(C)(C)Cc2c1cnn2-c1ccccc1 (centres undefined),i,0.87,·,·,
O=C(NC(=S)N1CCc2ccccc21)c1ccc(Br)o1,i,9.8*,i,399%*,CHO-K1 Tl ctr=-9;KCNQ1 sel pot=48*;KCNQ2 pot confirm=75*;Kir21 spec=-15;KCNQ2 W236L MoA=i
COc1ccc(-c2n[nH]c(C)c2-c2cnn(-c3ccccc3)c2)c(O)c1C,i,·,·,·,
CC1(C)C2CC=C(/C=N/NC(=S)NCCc3ccccc3)C1C2 (centres undefined),i,5.5*,i,i,CHO-K1 Tl ctr=-15;KCNQ1 sel pot=-16;KCNQ2 pot confirm=-18;Kir21 spec=-26
CC(C)(C)C(=O)Cn1c(=N)n(Cc2ccccc2Cl)c2ccccc21,i,·,·,·,
Cc1ccc2c(c1)N(CCCC(=O)NCCCN1CCCCC1)C(=O)CO2,i,0.99,·,·,
CCc1ccc(C(C)NC(=S)NCc2ccc(F)cc2)cc1 (centres undefined),i,4.6,·,·,
CNCc1ccccc1Sc1ccc(O)c(O)c1,i,·,39%*,i,
CC(C)Cc1csc(NC(=O)c2ccc(Br)cc2)c1C(=O)O,i,6.1*,i,126%*,CHO-K1 Tl ctr=6.1*;KCNQ1 sel pot=16*;KCNQ2 pot confirm=18*;Kir21 spec=-28;KCNQ2 W236L MoA=i
CCCCCCc1cc2cc(S(=O)(=O)c3ccc(Cl)cc3)c(=O)oc2cc1O,i,1.2,·,·,
CC(C)c1nc(SCC(=O)N2CCCc3ccccc32)c2c(=O)n(C)c(=O)n(C)c2n1,i,0.99,·,·,
CCOC(=O)C1CCN(CC(O)COC(CC)c2ccccc2)CC1 (centres undefined),i,0.03,·,·,
Cn1c(N)c(C(=O)CNC2CCCCC2)c(=O)n(C)c1=O,i,0.4,·,·,
CC1CCc2c(sc(NS(=O)(=O)c3ccccc3)c2C(=O)OC(C)C)C1 (centres undefined),i,4.1,i,i,
O=C(Nc1scc(-c2ccc(Br)cc2)c1C(=O)O)c1ccccc1F,i,5.3*,i,186%*,CHO-K1 Tl ctr=-10;KCNQ1 sel pot=-13;KCNQ2 pot confirm=34*;Kir21 spec=-28;KCNQ2 W236L MoA=i
Cc1cccc(NC(=S)NC(=O)c2ccco2)c1C,i,9.9*,i,364%*,CHO-K1 Tl ctr=-10;KCNQ1 sel pot=-2;KCNQ2 pot confirm=46*;Kir21 spec=-28;KCNQ2 W236L MoA=i
O=S(=O)(N1CCCCC1)N1CCN(CC(O)COc2ccc3cc(Br)ccc3c2)CC1 (centres undefined),i,1.1,·,·,
CCOc1ccc(C(=O)NC(=S)N(Cc2ccccc2)Cc2ccccc2)cc1,i,20*,i,176%*,CHO-K1 Tl ctr=-13;KCNQ1 sel pot=-10;KCNQ2 pot confirm=0.5*;Kir21 spec=-35;KCNQ2 W236L MoA=i
CC(NC(=O)NC1CCCCC1)c1ccc2c(c1)OCO2 (centres undefined),i,21*,i,i,CHO-K1 Tl ctr=12*;KCNQ1 sel pot=-24;KCNQ2 pot confirm=62*;Kir21 spec=-34;KCNQ2 W236L MoA=i
BrC(=C\c1ccccc1)/C=N/Nc1nc(N2CCOCC2)nc(N2CCOCC2)n1,i,0.25,·,·,
Cc1ccc(-c2cc(C(=O)NCCCN3CCOCC3)c3ccccc3n2)cc1,i,0.19,·,·,
COc1cc(CN2CCC(n3nccc3NC(=O)C3CC3)CC2)cc(OC)c1,i,0.76,·,·,
